About 79,000 compounds went through this panel and 15% of them were active in at least one assay; those are over-represented in the sample as a whole. Activity calls are given as the source filed them. Cut-off read from the data, not from the text of the source: active = growth inhibition above about 70%; inactive = the rest.
Test: NCI Yeast Anticancer Drug Screen. Data for the bub3 strain (AID 167)
Conditions: S. cerevisiae bub3 mutant strain, at 11.0 µM, hits give high values
Procedure, shortened: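 Whole-cell yeast assay. The mutant strain was incubated with compounds, and growth inhibition was determined by comparison with vehicle-treated cells.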
For `COc1ccc2nc3cccc([N+](=O)[O-])c3c(NCCNCCN(C)C)c2c1`, the growth inhibition was 3% (inactive).
With `Cc1cccc(/C=N/NC(=S)NC2CCCCC2)n1` the growth inhibition was 16% (inactive).
With `COC(=O)C(=O)c1c(-c2ccc(Cl)c(Cl)c2)[nH]c2[nH]n(-c3ccccc3)c(=O)c2c1=O` the growth inhibition was 51% (inactive).
With `c1ccc([P+](CCN2Cc3ccccc3C2)(c2ccccc2)c2ccccc2)cc1` the growth inhibition was 31% (inactive).
For `Cc1cc(C)c2[s+]snc2c1`, the growth inhibition was -5% (inactive).
In the case of `CC(C)(Br)C(=O)/C=C/c1ccccc1`, the growth inhibition is reported as -7% (inactive).
In the case of `Cc1ccc(S(=O)(=O)NC(=O)C2C(=O)CC3(CCCCC3)CC2=O)cc1`, the growth inhibition is reported as 5% (inactive).
With `NC(=S)N1N=C2c3ccccc3CC[C@H]2[C@@H]1c1ccc(Cl)cc1` the growth inhibition was 26% (inactive).
In the case of `O=[N+]([O-])/C=C/c1cc2ccc3ccccc3c2[nH]1`, the growth inhibition is reported as 58% (inactive).
For `O=C1C(=C2CCCC2)CCC1CN1CCCCC1` (configuration not stated), the growth inhibition was 18% (inactive).
With `OC(CC(O)(C(F)(F)F)C(F)(F)F)c1ccc(C(O)CC(O)(C(F)(F)F)C(F)(F)F)cc1` (configuration not stated) the growth inhibition was 95% (active).
With `COc1cc2c(cc1OC)[C@@H](Nc1ccc(C#N)cc1)C1COC(=O)[C@@H]1C2c1cc(OC)c(O)c(OC)c1` (some centres not stated) the growth inhibition was -22% (inactive).
For `O=c1cccccc1[O-].O=c1cccccc1[O-].O=c1cccccc1[O-].[Eu+3]`, the growth inhibition was 2% (inactive).
With `O=C1c2ccccc2C(=O)c2sc(Nc3ccccc3Cl)nc21` the growth inhibition was 97% (active).
For `NC(CCCCCCCCCCCCC(N)C(=O)c1ccccc1)C(=O)c1ccccc1` (configuration not stated), the growth inhibition was 74% (active).
For `CC1=C(C)C(=O)C2=C(OCCO2)C1=O`, the growth inhibition was 9% (inactive).
With `c1ccc(-c2cc(C3CO3)c3ccccc3n2)cc1` (configuration not stated) the growth inhibition was 10% (inactive).
In the case of `S=C1C(=Nc2ccccc2)N(c2ccccc2)/C(=N\c2ccccn2)N1c1ccccc1`, the growth inhibition is reported as 31% (inactive).
In the case of `CCC(OC(C)=O)C1CC(C(C)C)CCC1C` (configuration not stated), the growth inhibition is reported as -3% (inactive).
In the case of `CC(C)=CCc1c2c(c(O)c3c(=O)c(-c4ccc(O)c(O)c4)coc13)C=CC(C)(C)O2`, the growth inhibition is reported as 90% (active).
With `O=C(NC(N1CCN(c2cc3c(cc2F)c(=O)c(C(=O)O)cn3C2CC2)CC1)(C(F)(F)F)C(F)(F)F)c1ccccc1` the growth inhibition was 1% (inactive).
With `Fc1cc(F)c(F)c(S)c1F` the growth inhibition was 26% (inactive).
For `COc1ccc2cc3c4cc5c(cc4cc[n+]3cc2c1OC)OCO5`, the growth inhibition was 46% (inactive).
In the case of `CCCCCCCCNCCCCCCCC`, the growth inhibition is reported as 95% (active).
In the case of `Nc1cc(Cl)ccc1Nc1ccccc1`, the growth inhibition is reported as -24% (inactive).
In the case of `O=C(/C(=C/c1ccc(O)cc1)c1ccccc1)c1ccccc1`, the growth inhibition is reported as 82% (active).
In the case of `O=Cc1ccccc1C=O`, the growth inhibition is reported as 14% (inactive).
For `C1=CCN([B-](c2ccccc2)[C+]2CCCCC2)C=C1`, the growth inhibition was 4% (inactive).
In the case of `CC/C(=C(\c1ccccc1)c1ccc(OCC[N+](C)(C)C)cc1)c1ccccc1`, the growth inhibition is reported as 99% (active).
With `O=S(=O)(c1cccc(C(F)(F)F)c1)N1c2ccccc2-n2cccc2C1c1cccnc1` (configuration not stated) the growth inhibition was 62% (inactive).
With `Nc1ccc2c(c1)C(=O)c1c(F)cccc1-2` the growth inhibition was 1% (inactive).
In the case of `CN(C)/C(=N/C(=S)Nc1ccccc1)SCc1ccccc1`, the growth inhibition is reported as 3% (inactive).
For `CCN(CC)C(=S)N/N=C(\C)c1ccccc1O`, the growth inhibition was 36% (inactive).
In the case of `CC(C)OC(=O)NNc1cc(Cl)ccc1Cl`, the growth inhibition is reported as 19% (inactive).
In the case of `CC(C)CCC[C@@H](C)[C@H]1CC[C@H]2[C@@H]3CC[C@H]4C[C@H](N)CC[C@]4(C)[C@H]3CC[C@]12C`, the growth inhibition is reported as -6% (inactive).
In the case of `O=C1c2ccccc2-c2ccc(N=Cc3ccccc3)cc21`, the growth inhibition is reported as -1% (inactive).

Same assay, conditions: S. cerevisiae bub3 mutant strain, at 33.0 µM, hits give high values
With `COc1ccc2nc3cccc([N+](=O)[O-])c3c(NCCNCCN(C)C)c2c1` the growth inhibition was -5% (inactive).
For `Cc1cccc(/C=N/NC(=S)NC2CCCCC2)n1`, the growth inhibition was 32% (inactive).
For `COC(=O)C(=O)c1c(-c2ccc(Cl)c(Cl)c2)[nH]c2[nH]n(-c3ccccc3)c(=O)c2c1=O`, the growth inhibition was 54% (inactive).
In the case of `c1ccc([P+](CCN2Cc3ccccc3C2)(c2ccccc2)c2ccccc2)cc1`, the growth inhibition is reported as 64% (inactive).
With `Cc1cc(C)c2[s+]snc2c1` the growth inhibition was 1% (inactive).
In the case of `CC(C)(Br)C(=O)/C=C/c1ccccc1`, the growth inhibition is reported as -2% (inactive).
For `Cc1ccc(S(=O)(=O)NC(=O)C2C(=O)CC3(CCCCC3)CC2=O)cc1`, the growth inhibition was 72% (active).
In the case of `NC(=S)N1N=C2c3ccccc3CC[C@H]2[C@@H]1c1ccc(Cl)cc1`, the growth inhibition is reported as 46% (inactive).
In the case of `O=[N+]([O-])/C=C/c1cc2ccc3ccccc3c2[nH]1`, the growth inhibition is reported as 86% (active).
With `O=C1C(=C2CCCC2)CCC1CN1CCCCC1` (configuration not stated) the growth inhibition was 81% (active).
With `OC(CC(O)(C(F)(F)F)C(F)(F)F)c1ccc(C(O)CC(O)(C(F)(F)F)C(F)(F)F)cc1` (configuration not stated) the growth inhibition was 99% (active).
With `COc1cc2c(cc1OC)[C@@H](Nc1ccc(C#N)cc1)C1COC(=O)[C@@H]1C2c1cc(OC)c(O)c(OC)c1` (some centres not stated) the growth inhibition was 15% (inactive).
With `O=c1cccccc1[O-].O=c1cccccc1[O-].O=c1cccccc1[O-].[Eu+3]` the growth inhibition was 96% (active).
With `O=C1c2ccccc2C(=O)c2sc(Nc3ccccc3Cl)nc21` the growth inhibition was 99% (active).
In the case of `NC(CCCCCCCCCCCCC(N)C(=O)c1ccccc1)C(=O)c1ccccc1` (configuration not stated), the growth inhibition is reported as 95% (active).
For `CC1=C(C)C(=O)C2=C(OCCO2)C1=O`, the growth inhibition was 18% (inactive).
For `c1ccc(-c2cc(C3CO3)c3ccccc3n2)cc1` (configuration not stated), the growth inhibition was 41% (inactive).
For `S=C1C(=Nc2ccccc2)N(c2ccccc2)/C(=N\c2ccccn2)N1c1ccccc1`, the growth inhibition was 99% (active).
In the case of `CCC(OC(C)=O)C1CC(C(C)C)CCC1C` (configuration not stated), the growth inhibition is reported as -2% (inactive).
For `CC(C)=CCc1c2c(c(O)c3c(=O)c(-c4ccc(O)c(O)c4)coc13)C=CC(C)(C)O2`, the growth inhibition was 93% (active).
For `O=C(NC(N1CCN(c2cc3c(cc2F)c(=O)c(C(=O)O)cn3C2CC2)CC1)(C(F)(F)F)C(F)(F)F)c1ccccc1`, the growth inhibition was 2% (inactive).
In the case of `Fc1cc(F)c(F)c(S)c1F`, the growth inhibition is reported as 84% (active).
In the case of `COc1ccc2cc3c4cc5c(cc4cc[n+]3cc2c1OC)OCO5`, the growth inhibition is reported as 88% (active).
In the case of `CCCCCCCCNCCCCCCCC`, the growth inhibition is reported as 98% (active).
With `Nc1cc(Cl)ccc1Nc1ccccc1` the growth inhibition was -8% (inactive).
For `O=C(/C(=C/c1ccc(O)cc1)c1ccccc1)c1ccccc1`, the growth inhibition was 99% (active).
In the case of `O=Cc1ccccc1C=O`, the growth inhibition is reported as 23% (inactive).
In the case of `C1=CCN([B-](c2ccccc2)[C+]2CCCCC2)C=C1`, the growth inhibition is reported as 80% (active).
For `CC/C(=C(\c1ccccc1)c1ccc(OCC[N+](C)(C)C)cc1)c1ccccc1`, the growth inhibition was 99% (active).
With `O=S(=O)(c1cccc(C(F)(F)F)c1)N1c2ccccc2-n2cccc2C1c1cccnc1` (configuration not stated) the growth inhibition was 94% (active).
In the case of `Nc1ccc2c(c1)C(=O)c1c(F)cccc1-2`, the growth inhibition is reported as 12% (inactive).
In the case of `CN(C)/C(=N/C(=S)Nc1ccccc1)SCc1ccccc1`, the growth inhibition is reported as 8% (inactive).
For `CCN(CC)C(=S)N/N=C(\C)c1ccccc1O`, the growth inhibition was 97% (active).
With `CC(C)OC(=O)NNc1cc(Cl)ccc1Cl` the growth inhibition was 39% (inactive).
With `CC(C)CCC[C@@H](C)[C@H]1CC[C@H]2[C@@H]3CC[C@H]4C[C@H](N)CC[C@]4(C)[C@H]3CC[C@]12C` the growth inhibition was -4% (inactive).
For `O=C1c2ccccc2-c2ccc(N=Cc3ccccc3)cc21`, the growth inhibition was 9% (inactive).
